Assay outcomes as filed in PubChem BioAssay.
An excerpt weighted towards active compounds, which were near 2% of everything screened.
BJeLR lethal: BJeLR cell viability loss. BJeLR (HRASV12) viability, CellTiter-Glo ATP luminescence, 48 h. inhibition, % (no concentration beside the values). 300,000 tested, 0.17% active; in the data active = inhibition above about 50%
CCHF vOTU inh-1: CCHFV vOTU protease inhibition | Pep-AMC fluorescence | inhibition, % at 11.5 µM | 370,000 tested, 0.55% active; note: 0% = vehicle wells with enzyme and 100% = no enzyme wells
PfHsp40 rescue: rescue of PfHsp40-mediated yeast toxicity | S. cerevisiae expressing PfHsp40, growth rescue, ATP luminescence | growth rescue, % at 12.5 µM | 340,000 tested, 0.68% active; in the data active = growth rescue above about 28%, passing the limit was not always enough;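 note: yeast W303a lacking pdr1 and pdr3 grown in galactose medium; growth measured after three days at 30 °C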
PrP 5UTR inh: inhibition of PrP 5' UTR reporter expression | cell-based PrP 5' UTR mRNA reporter, plate reader | inhibition, % (concentration not given with the values) | 340,000 tested, 0.35% active | AID 488862; in the data active = inhibition above about 52%; note: 0 = median of the neutral control wells
PrPC surface inh: cell surface PrPC inhibition, primary TR-FRET screen | P04156 | TR-FRET read-out | inhibition, % at 13.8 µM | 370,000 tested, 0.43% active | AID 720596; in the data active = inhibition above about 24%; note: 0% = median of the test wells and 100% = reference compound wells
Y pestis TopoI: Y. pestis Topo-I inhibition via cleavage products. activity, % at 10 µM. AID 504884. Y. pestis Topo-I cleavage product accumulation, plate reader. 360,000 tested, 0.064% active; in the data active = activity above about 50%, passing the limit was not always enough
CCHF vOTU inh-2: CCHFV vOTU protease inhibition, confirmation | shares compounds with CCHF vOTU inh-1 | Recombinant CCHFV vOTU, Pep-AMC fluorescence | inhibition, % at 11.5 µM | 1,900 tested, 17% active
An asterisk follows results filed as active; . = no result given; ! = not confirmed by another sample. Cut-off read from the data, not from the text of the source, unless noted: active = inhibition above about 30%; inactive = the rest.

SMILES | BJeLR lethal | CCHF vOTU inh-1 | PfHsp40 rescue | PrP 5UTR inh | PrPC surface inh | Y pestis TopoI | CCHF vOTU inh-2
Cc1ccc(C2(c3ccc(C)cc3)CC2C(=O)Nc2ccc([N+](=O)[O-])cc2O)cc1 (stereo not given) | 28 | 34* | 273* | -22 | 5 | -35 | -5
CCN(Cc1cc(=O)n2ccsc2n1)c1cccc2ccccc12 | 0 | 54* | 178* | -13 | 13 | 23 | -4
CN(C)c1ccc(/C=C/C(=O)c2ccc(O)cc2)cc1 | . | 35* | 2 | -149 | 7 | -5 | -5
O=C(CSc1nnc(COc2ccccc2)n1-c1ccc(Cl)cc1)Nc1ccc2c(c1)OCCO2 | . | 6 | . | . | 5 | . | .
COc1cc2c(c(OC)c1OC)-c1ccc(OC)c(=O)cc1C(NC(=O)c1ccccc1)CC2 (stereo not given) | . | 16 | 0 | 56 | -10 | -4 | .
COCCn1c(-c2ccc(Cl)cc2)cnc1SCC(=O)NCCc1ccc(OC)c(OC)c1 | -3 | 30* | 0 | -14 | 3 | 22 | -16
O=[N+]([O-])c1cc([N+](=O)[O-])c2nonc2c1Nc1ccc(O)cc1 | 3 | 64* | 0 | -15 | -16 | -12 | -6
Fc1ccc(-c2nnc(Cc3ccc(Cl)cc3)o2)cc1 | 4 | 30* | 2 | -13 | 2 | 25 | -15
Cc1cc(Nc2ccccc2)nn1C(=O)c1ccc(Br)cc1 | -4 | 0 | 2 | -2 | 4 | -2 | .
CN(C)c1ccc2nc3ccc(=[N+](C)C)cc-3sc2c1 | . | 24 | 0 | -51 | -24 | 3 | .
O=S(=O)(NCc1ccc(Cl)c(Cl)c1)c1cc(Cl)ccc1N1CC[C@@H](O)C1 | . | 10 | . | . | 14 | . | .
c1cc2c3c(cccc3c1)NC1(CCCCCC1)N2 | 1 | 5 | -2 | -16 | -6 | -5 | .
COc1ccc(N/C=C2\CCc3ccccc3C2=O)cc1 | 29 | 34* | 0 | 19 | 5 | 2 | -12
O=C1C(Nc2ccccc2)=C(N2CCCCC2)C(=O)c2ccccc21 | 5 | 101* | 0 | -17 | -16 | -12 | 87*
O=C(NCc1ccco1)OC1CCC12CCC(c1ccccc1)CC2 (stereo not given) | . | . | . | . | 11 | . | .
CCCCCCN1C[C@H](O)[C@@H](n2cc(-c3ccc(F)cc3)nn2)C[C@@H]1c1ccccc1 | . | 33* | . | . | 1 | 13 | -9
COc1cc(O)c(C(CC(=O)N2CC(C)OC(C)C2)c2ccc3c(c2)OCO3)c(OC)c1 (stereo not given) | . | . | . | . | -6 | . | .
Cc1ccc(/C(O)=C2/C(=O)C(=O)N(CCN3CCOCC3)C2c2cccnc2)cc1 (stereo not given) | 0 | 0 | 1 | -7 | -8 | -5 | .
CCCCc1c(-c2ccccc2OC)ncn1Cc1ccccc1C | . | 20 | . | . | 13 | . | .
O=C(O)c1[nH]c2ccccc2c1C(c1cc(Br)ccc1O)c1c(C(=O)O)[nH]c2ccccc12 | 3 | 35* | 18 | -7 | 3 | -7 | 12
CCOc1cc(/C=C2/C(=O)N(c3ccccc3)N=C2C)ccc1OC(=O)c1ccco1 | -1 | 68* | 0 | -19 | 0 | 10 | -2
CC(NC(=O)COC(=O)/C=C/c1cccc(F)c1)c1ccccc1 (stereo not given) | . | 3 | -1 | -14 | -6 | 13 | .
CC(CCN1CCC(C(O)(c2ccccc2)c2ccccc2)CC1)Oc1cccc(Br)c1 (stereo not given) | . | 13 | . | . | -14 | . | .
O=C(O)c1ccc(S(=O)(=O)/N=C2\C=C(Nc3ccccc3F)C(=O)c3ccccc32)cc1 | 3 | 122* | 1 | -190 | -8 | -3 | 103*
O=C(NCc1ccco1)c1ccccc1Nc1ccc(F)cc1 | . | 31* | 1 | -4 | 11 | -4 | -5
SMILES | BJeLR lethal | CCHF vOTU inh-1 | PfHsp40 rescue | PrP 5UTR inh | PrPC surface inh | Y pestis TopoI | CCHF vOTU inh-2
COC(=O)c1cccc(-c2ccc(C(c3c(C)[nH][nH]c3=O)c3c(C)[nH][nH]c3=O)o2)c1 | 1 | 57* | 0 | -7 | -5 | 4 | 3
CCCCCC(=O)N1C[C@H](n2cc(COC(=O)c3ccccc3)nn2)[C@@H](O)C[C@@H]1c1ccc(C)cc1 | . | 35* | . | . | 6 | 34 | 4
COc1ccc(N(CC(=O)NCCSc2ccccn2)S(C)(=O)=O)cc1 | -4 | -3 | -1 | -7 | 0 | 1 | .
CCOC(=O)COc1ccc2ccccc2c1/C=C/[N+](=O)[O-] | 16 | 0 | -2 | -17 | 0 | -3 | .
O=C(NCc1ccc(OC(F)(F)F)cc1)C1CC(c2ccccc2C(F)(F)F)=NO1 (stereo not given) | -2 | 37* | 38* | -23 | -4 | 9 | 5
CC(C)(C)c1ccc(S(=O)(=O)NCC2CCN(C(=O)C(=O)c3cccs3)CC2)cc1 | . | 0 | . | . | 3 | . | .
O=C(NCc1ccccc1)[C@@H]1CCCN1C(=O)[C@H]1CCCN1C(=O)C1CCCCC1 | . | -4 | . | . | 3 | . | .
O=C(Nc1c(-c2ccc3c(c2)OCO3)[nH][nH]c1=O)c1cccc(C(F)(F)F)c1 | . | 34* | . | . | 6 | . | -9
CCCCCc1c(-c2ccc(F)cc2F)ncn1CCc1ccccc1OC | . | 21 | . | . | 3 | . | .
COC1=CC(=Cc2c(N)n3nc(CC(=O)N4CCCCC4)sc3nc2=O)C=C(OC)C1=O | 0 | 34* | 0 | -28 | -3 | 7 | 4
CN=C(Nc1cccnc1)c1cccc(C(F)(F)F)c1 | 2 | 49* | -2 | -14 | 6 | 2 | -14
C=CC[C@@H](CC(=O)N[C@H](CO)Cc1ccccc1)C(=O)N[C@@H](COC(=O)[C@@H](CC=C)CC(=O)OC(C)(C)C)Cc1c[nH]c2ccccc12 | . | 31* | 0 | -21 | 4 | 20 | -11
COc1ccc(CNS(=O)(=O)CCNC(=O)c2ccc(OC)cc2)cc1 | -7 | 31* | -1 | -54 | -4 | -6 | -14
CCc1nnc(N/N=C/c2ccccc2Cl)n1N | 1 | 84* | -1 | -26 | -6 | -1 | -16
N#Cc1nc(-c2ccccc2F)oc1NCCc1ccccc1 | -1 | -44 | 4 | -9 | 10 | 12 | .
O=c1c(C=NCc2cccnc2)c(C(F)(F)F)[nH]n1-c1nc2ccccc2s1 | 5 | 30* | 0 | -12 | 0 | -1 | -5
COC(=O)c1ccc(COc2nc(C)cc(C)c2C#N)o1 | -7 | 32* | -1 | -13 | 3 | 9 | -2
CCC(Sc1nc2ccsc2c(=O)n1Cc1ccc(C(=O)O)cc1)C(=O)Nc1ccc(C)c(Cl)c1 (stereo not given) | -8 | 31* | 0 | -8 | 11 | 3 | 8
CC(=O)NC(c1cccc(F)c1)c1nc(-c2cc(F)cc(Cl)c2)cs1 (stereo not given) | . | 36* | . | . | 4 | -1 | -1
Cc1cc(OCC(=O)NNC(=S)NC(=O)c2ccc(Br)o2)ccc1Cl | . | 36* | 5 | -12 | -1 | -6 | -14
c1cc2c3c(cccc3c1)NC1(CCCCC1)N2 | -2 | 30* | -2 | -20 | 1 | -35 | 17
CC(=O)Nc1nc2ncccn2c1-c1ccc(C)cc1 | . | -65 | . | . | 6 | . | .
